From PubChem
Compounds with a hit are over-represented: about 19% of the library has one in this group of screens.
KB-V1 cytotox: KB-V1 MDR subline cytotoxicity; KB-V1 MDR cells viability, CellTiter-Glo, 72 h; Potency, µM (titrated, usually from 46.1 µM), usual class: cytotoxic; 400,000 tested, 3.4% active; also: nearly all actives have a fitted effect of over 60% in size
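Compound-treated KB-V1 multidrug-resistant cells, 72 h, 37 degrees C; viability by CellTiter-Glo. Fitted qHTS curves give the values.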
TDP1 cell CPT: growth inhibition of DT40 Tdp1-/-;hTDP1 cells with camptothecin (screen for TDP1 inhibitors); Potency, µM (series often up to 46.2 µM), without a hit: at the top dose activity change, negative = growth inhibition, hits mostly inhibitors; chicken DT40 Tdp1-/-;hTDP1 cells + 20 nM CPT, ATP luminescence, 48 h; 420,000 tested, 12% active; also: nearly all actives have a fitted effect of over 55% in size
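Chicken DT40 Tdp1-/- cells stably complemented with human TDP1 were seeded at 400 cells/well in medium containing 20 nM camptothecin, exposed to pin-transferred compounds, and grown at 37 °C for at least 48 hr. Viability was read as ATP luminescence.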
HT1080 IDH1KD tx: toxicity to HT-1080 IDH1 knockdown cells (counter line); HT-1080 IDH1 knockdown viability, ATP luminescence, 48 h; Potency, µM (highest dose often 46.1 µM), without a hit: at the highest dose activity, negative = toxicity, actives largely listed as cytotoxic; 360,000 tested, 2% active; AID 686971;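 also: 0% = DMSO wells and -100% = cell-free medium wells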
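Cytotoxicity counter-line: IDH1KD HT-1080, 48 h, CellTiter-Glo. Curves classed by r2, magnitude and activity.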
KB-3-1 cytotox: KB-3-1 parental cell cytotoxicity; KB-3-1 viability, CellTiter-Glo ATP luminescence, 72 h; 400,000 tested, 1.4% active; Potency, µM (titrated, usually from 46.1 µM), most hits filed as cytotoxic; also: nearly all actives have a fitted effect of over 60% in size
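72 h, 37 °C compound treatment of KB-3-1 parental cells; CellTiter-Glo added, 10 min, luminescence read. Data corrected against DMSO-only plates and normalized before curve fitting.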
HT1080NT lethal: kills 2HG-producing HT-1080-NT fibrosarcoma cells. HT-1080-NT fibrosarcoma viability, CellTiter-Glo ATP luminescence, 48 h. Potency, µM (titrated, usually from 46.1 µM), without a hit: at the top dose activity, negative = less viability, actives largely listed as cytotoxic. 360,000 tested, 1.6% active;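 also: NT is the 2HG producing partner of a matched IDH1 knockdown line; 0% = DMSO-treated cells and -100% = media-only wells without cells; nearly all actives have a fitted effect of over 55% in size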
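750 cells/well, RPMI + 5% FBS; 2 h settle, compound pin-transfer, 48 h at 37 degrees C. CellTiter-Glo 10 min RT, luminescence. Normalized to DMSO and media-only wells.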
DT40 TDP1 no CPT: qHTS for Inhibitors of human tyrosyl-DNA phosphodiesterase 1 (TDP1): qHTS in cells in absence of CPT; DT40 Tdp1-/- hTDP1 cells, no CPT, ATP luminescence, 48 h; Potency, µM (titrated, usually from 46.2 µM), inactives show top-dose activity change, negative = growth inhibition, actives largely listed as inhibitors; 420,000 tested, 15% active; AID 686978, 2013; also: nearly all actives have a fitted effect of over 55% in size
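A cellular qHTS used chicken DT40 cells lacking endogenous Tdp1 but carrying stably transfected human TDP1. Compounds were applied without camptothecin, and cell growth kinetics were judged by ATP-dependent luminescence after ≥48 hr.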
Numbers without * were called inactive; i = inactive; ? = inconclusive; nt = no result shown; ! = not active in a repeat; [ ] = another dose, or the depositor's remark. Calls follow the shape of the dose curve; as a rule, active = well fitted curve in the direction sought with a large enough effect; inconclusive = small, poorly fitted or top-dose-only effect, or another doubt; inactive = no such curve, though single readings can be large; an effect the other way counts as inactive or inconclusive. Unless noted, % is scaled to controls: 0 for no effect and ±100 for the full control effect; potency is read from the fitted curve at half-maximal effect.

SMILES	KB-V1 cytotox	TDP1 cell CPT	HT1080 IDH1KD tx	KB-3-1 cytotox	HT1080NT lethal	DT40 TDP1 no CPT
CCOC(=O)[C@H](CCc1ccccc1)N[C@@H](C)C(=O)N1C(=O)N(C)C[C@H]1C(=O)O	nt	-2.4%	nt	nt	nt	-7.1%
CN(C)c1ccc(NC(=O)CSc2nc3ccccc3c(=O)n2C2CCCCC2)cc1	i	?	-0.2%	i	-1.0%	18.4µM*
COc1ccc(-n2ncc3c2ncn2nc(-c4ccc(Cl)cc4Cl)nc32)cc1	nt	12.8%	nt	nt	nt	-11.6%
O=C(O)C(=O)Nc1cccc(-c2nn[nH]n2)c1	nt	-1.3%	nt	nt	nt	-5.3%
CCCCCCCCn1c2c(c(=N)c3ccccc31)CCC2	i	0.411µM*	9.2µM*	3.26µM*	23.1µM*	0.411µM*
CC(=O)N1CCN(Cc2nc3cc(NC(=O)Cn4nc(C)c5ccccc5c4=O)ccc3n2C)CC1	i	7.1%	0.8%	i	-4.7%	-31.8%
COc1cc(OC)cc(C(=O)N/N=C/c2ccc(OC)c(COc3ccc4ccccc4c3)c2)c1	?	4.11µM*	20.6µM*	?	?	6.51µM*
Cc1cc(C)c(C)c(C(=O)COC(=O)CNC(=O)CNC(=O)c2ccco2)c1C	i	5.0%	12.7%	i	-3.1%	6.0%
O=S(=O)(c1cccc(C(F)(F)F)c1)N1CCC(c2nc3ccccc3[nH]2)CC1	i	?	-1.9%	i	-12.7%	23.1µM*
O=C(O)c1cccc2c1C(=O)c1ccc(Cl)cc1S2(=O)=O	i	2.2%	2.2%	i	5.5%	0.4%
COC(=O)c1ccccc1NC(=O)c1ccc2c(c1)CCN2S(C)(=O)=O	i	?	nt	i	nt	-27.7%
COC(=O)[C@]1(C)N[C@H](c2ccc(-c3ccc(Cl)c(Cl)c3)c(OC)c2)[C@@H]2C(=O)N(C)C(=O)[C@@H]21	i	9.2µM*	?	?	?	7.31µM*
CC(C)(C)OC(=O)NCCCCCNC(=O)c1nc[nH]c1C(=O)NCC(=O)OCc1ccccc1	?	?	-12.8%	i	-28.8%	14.6µM*
O=C(CSc1nc2ccc([N+](=O)[O-])cc2[nH]1)NC1CCCCCC1	13µM*	-15.2%	?	?	?	?
CCOC(=O)CC1COCCN1C(=O)c1ccc2oc(Cc3ccccc3)nc2c1 (stereo not drawn)	?	-18.2%	23.1%	i	22.7%	-18.2%
NC1=NC(c2cccc(Cl)c2)N(CCc2ccc(F)cc2)C(N)=N1 (stereo not drawn)	i	?	?	?	?	23.1µM*
COc1ccc(C(=O)/C=C/C(=O)N(CC(=O)NC2CCCCC2)Cc2ccc(F)cc2)c(O)c1	16.4µM*	5.17µM*	-24.6%	?	-19.0%	4.61µM*
COCc1c(C(=O)N2CCN(C3CCCCC3)CC2)cnn1-c1ncc(C)c(-c2cccs2)n1	nt	1.6%[9.04 µM]	nt	nt	nt	-5.2%
CCc1ccc(/C=C\C(=O)N2CCc3ccccc3C2)cc1	i	-1.4%	21.4%	i	17.0%	2.1%
Cc1nn2c(-c3ccncc3)nnc2c2ccccc12	i	?	11.9%	i	13.2%	?
Cn1c(=O)n(Cc2ccc(F)cc2)c(=O)c2c1nc1n2CCCN1C1CCCCC1	i	23.1µM*	4.3%	?	6.9%	20.6µM*
Cc1ccc(/C=[N+](\[O-])c2ccc(N(C)C)cc2)c2nsnc12	i	7.31µM*	-1.3%	i	20.6µM*	16.4µM*
COc1ccc(Cl)cc1C(=O)NCCN(C)C	i	-3.4%	-11.6%	i	-1.6%	-5.6%
Cc1ccc([N+](=O)[O-])cc1S(=O)(=O)Nc1ccc(C(=O)NCC2CCCO2)cc1 (stereo not drawn)	i	-29.4%	-1.3%	i	5.7%	?
CCOC(=O)C1Nc2c(F)cc(C)cc2C2c3ccccc3CC12 (stereo not drawn)	i	?	-13.0%	i	-13.8%	?
SMILES	KB-V1 cytotox	TDP1 cell CPT	HT1080 IDH1KD tx	KB-3-1 cytotox	HT1080NT lethal	DT40 TDP1 no CPT
Nc1cccc2cccnc12	i	1.78µM*	nt	i	nt	5.62µM*
O=C(NNC1=C(C(=O)C(F)(F)F)CCC1)c1cccc(Cl)c1	?	5.8µM*	23.1µM*	?	?	6.51µM*
COc1cc2c(c(OC)c1OC)CCc1cnoc1-2	i	-20.2%	0.5%	i	-5.6%	?
COc1cc(OC)cc(-c2ncc3ccccn23)c1	?	?	-20.3%	20.6µM*	-3.4%	?
CCOC(=O)Cn1c2c(c(=N)c3ccccc31)CCC2	?	-10.0%	7.5%	i	0.4%	-17.9%
COC(=O)NCC(c1cccnc1)N1CCN(c2ccccc2)CC1 (stereo not drawn)	i	3.2%	1.9%	i	2.1%	-6.3%
COc1cccc(/C=N/NC(=O)c2c(C)nc3ccc(Cl)cn23)c1O	?	0.92µM*	?	?	-29.4%	1.03µM*
Cc1[nH]c2ccccc2c1C(=O)CN1CCC2(CC1)OCCO2	i	-11.7%	-0.4%	i	3.9%	-26.4%
COc1cc(/C=N/O)cc(Br)c1OC	i	-23.0%	1.5%	i	-0.1%	-22.1%
CCOC(=O)C1=C(CN2CCN(CC)CC2)NC(=O)NC1c1ccc(Cl)cc1 (stereo not drawn)	i	?	nt	i	nt	23.1µM*
Cc1oc(-c2ccc(-c3ccccc3)cc2)nc1CN(CCO)C(C)C	i	14.7%	23.1µM*	i	?	?
CC(C)C(NC(=O)c1c(F)cccc1F)C(=O)NC1CC(C)(C)NC(C)(C)C1 (stereo not drawn)	i	0.6%	8.3%	i	15.5%	-17.4%
Cc1ccc(Cl)cc1N1CCN(C(=O)C2CCN(c3nnc(-n4cccc4)s3)CC2)CC1	i	?	-18.7%	?	-15.8%	16.4µM*
CCOC(=O)CN(Cc1ccccc1)C(C(=O)NC1CCCCC1)c1ccc(C)cc1 (stereo not drawn)	i	?	nt	i	nt	?
CCC1CN(Cc2cn[nH]c2-c2ccc(OC)cc2)Cc2cc(OC)ccc2O1 (stereo not drawn)	nt	-4.2%[9.04 µM]	nt	nt	nt	?
COc1ccc(OC)c(CN2CCOc3ccc(C(O)c4cccnc4)cc3C2)c1 (stereo not drawn)	nt	10.3%[9.04 µM]	nt	nt	nt	-29.4%
